Source: PubChem BioAssay (National Center for Advancing Translational Sciences (NCATS))
The list is not random: actives were taken first. Their share in the collection is about 10%.
JMJD2A Tudor – blocks the human JMJD2A Tudor domain; O75164; AlphaScreen JMJD2A-Tudor / H3K4me3 peptide binding; Potency, µM (doses to about 114 µM), for the others: at the top dose activity change, negative = inhibition, usual class: inhibitors; hit rate 4.4% among 390,000; AID 504339; further: potency means the concentration at half of the fitted maximal effect; on the % scale 0 is the no-effect control and ±100 the full control effect; nearly all actives have a fitted effect of over 50% in size
G9a inh – G9a (human) methyltransferase inhibition; Q96KQ7; G9a H3K9 monomethylation, AlphaScreen, 2 h; Potency, µM (titrated, usually from 102 µM), for the others: top-dose activity, negative = inhibition, actives largely listed as inhibitors; hit rate 8.8% among 350,000; AID 504332; further: potency means the concentration at half of the fitted maximal effect; on the % scale 0 is the no-effect control and ±100 the full control effect; nearly all actives have a fitted effect of over 75% in size
Target sequence (Q96KQ7 913-1193 limits assumed): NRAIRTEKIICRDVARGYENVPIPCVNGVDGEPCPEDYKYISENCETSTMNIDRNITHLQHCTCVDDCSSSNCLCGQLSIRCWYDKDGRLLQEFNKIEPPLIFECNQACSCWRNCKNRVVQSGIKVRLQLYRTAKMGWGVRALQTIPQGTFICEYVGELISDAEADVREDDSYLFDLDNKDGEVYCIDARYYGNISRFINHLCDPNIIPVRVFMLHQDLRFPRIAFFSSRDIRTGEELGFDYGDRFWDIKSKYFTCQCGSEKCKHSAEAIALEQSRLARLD
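AlphaScreen detection with an anti-monomethyl H3K9 antibody quantified product after a 2 h room-temperature reaction containing 500 nM biotinylated H3K9 peptide, 20 µM SAM and 20 nM enzyme, which had been preincubated 15 min with compound.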
Six1-Eya2 inh – Six1/Eya2 interaction inhibition. activity change, % (concentration not given with the values). Q15475+O00167. hit rate 0.56% among 360,000. AlphaScreen GST-Six1/His-Eya2 binding, biochemical; hits give low values; in the data active means activity change below about -65%; inconclusive means mostly about -30% to -63%; further: on the % scale 0 is the no-effect control and ±100 the full control effect
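Homogeneous AlphaScreen proximity assay pairing GST-Six1 with His-tagged Eya2 (added as 5X mix: 250 nM and 500 nM) in 50 mM Tris pH 8.0, 300 mM NaCl, 1 mM TCEP. Glutathione donor and nickel acceptor beads; 1 h, 37 °C, dark.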
HP1b chromo inh – inhibitors of HP1-beta chromodomain binding to methylated histone tails; AlphaScreen HP1-beta / biotin-H3K9me3 peptide binding; Potency, µM (highest dose often 114 µM), for inactives: top-dose activity change, negative = inhibition, hits mostly inhibitors; hit rate 0.56% among 390,000; AID 540317; further: potency means the concentration at half of the fitted maximal effect; nearly all actives have a fitted effect of over 70% in size
Target sequence (P83916 whole entry, looked up): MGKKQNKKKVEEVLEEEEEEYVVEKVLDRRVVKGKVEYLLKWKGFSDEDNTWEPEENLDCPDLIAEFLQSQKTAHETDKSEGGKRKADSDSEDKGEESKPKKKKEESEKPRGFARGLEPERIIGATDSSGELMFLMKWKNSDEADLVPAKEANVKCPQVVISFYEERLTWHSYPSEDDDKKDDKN
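AlphaScreen: HP1-beta (50 nM) preformed 30 min with biotin-H3(1-18)K9me3 peptide (50 nM) in PBS pH 7.4, 0.01% Tween-20. Compound added for 30 min at RT, then streptavidin donor/nickel chelate acceptor beads (10 ug/mL) for 30 min.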
BAZ2B block – inhibitors of human BAZ2B bromodomain; Q9UIF8; AlphaScreen BAZ2B-H3K14Ac peptide displacement; Potency, µM (series often up to 114 µM), without a hit: at the top dose activity change, negative = inhibition, actives largely listed as inhibitors; hit rate 4.4% among 360,000; AID 504333; further: potency means the concentration at half of the fitted maximal effect; on the % scale 0 is the no-effect control and ±100 the full control effect; nearly all actives have a fitted effect of over 60% in size
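Multi-concentration screen (max 110 uM) measuring displacement of acetylated histone H3 peptide from BAZ2B by AlphaScreen, using 50 nM protein, 50 nM peptide and 10 ug/mL streptavidin donor plus Ni-chelate acceptor beads.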
CtBP-E1A blk – CtBP/E1A binding inhibition; AlphaScreen GST-E1A/His-CtBP binding, 1536-well; hits give low values; hit rate 0.49% among 340,000; AID 651724; activity change, % (test concentration not listed); in the data active means activity change below about -65%; inconclusive means mostly about -30% to -63%; further: on the % scale 0 is the no-effect control and ±100 the full control effect
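GST-E1A and His-tagged CtBP (125 nM each as 5X stock) were preincubated with pin-transferred compound for 2 h at 37 °C in the dark, then glutathione donor and nickel acceptor beads were added for 1 h before AlphaScreen reading.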
Starred values were filed as active, the others as inactive; [ ] = dose if it differs, or a comment. Unless noted, the call rests on the fitted dose curve; in most records, active means well fitted inhibition curve with a large enough effect; inconclusive means small, poorly fitted or top-dose-only effect; inactive means no such curve, though single readings can be large or run the other way.

How did Cc1ccc(OCCn2ccnc2)c(C)c1 do in these assays?
JMJD2A Tudor: -25%; G9a inh: 71µM*; Six1-Eya2 inh: 0; HP1b chromo inh: 33%; BAZ2B block: -37%; CtBP-E1A blk: 6

Results for O=C1C2Sc3[nH]c(=O)sc3C(c3ccccc3)C2C(=O)N1c1ccccc1 (stereo not drawn) ?
JMJD2A Tudor: -33%; G9a inh: -4%[0.501 µM]; Six1-Eya2 inh: -1; HP1b chromo inh: 4%; BAZ2B block: inconclusive; CtBP-E1A blk: 3

How did CC(=O)c1cccc(N(C(=O)Cn2nnc3ccccc32)C(C(=O)NCc2ccccc2)c2ccc(F)cc2)c1 (stereo not drawn) do in these assays?
JMJD2A Tudor: -13%; G9a inh: 4%[59 µM]; HP1b chromo inh: 27%; BAZ2B block: 6%

What do the screens show for `O=C(c1cccc(S(=O)(=O)N2CCc3ccccc32)c1)N1CCN(c2ccccc2)CC1`?
JMJD2A Tudor: -33%; G9a inh: 22µM*; Six1-Eya2 inh: -10; HP1b chromo inh: -9%; BAZ2B block: 4%; CtBP-E1A blk: -7

Results for COc1ccccc1NC(C)C(=O)N/N=C/c1cccs1 (stereo not drawn) ?
JMJD2A Tudor: -26%; G9a inh: -5%; Six1-Eya2 inh: -2; HP1b chromo inh: -3%; BAZ2B block: inconclusive; CtBP-E1A blk: -4

What do the screens show for `Cc1ccc(C(=O)N/C(=C\c2ccc(-c3ccc([N+](=O)[O-])cc3)o2)C(=O)NC2CCS(=O)(=O)C2)cc1` (stereo not drawn)?
JMJD2A Tudor: -3%; G9a inh: -6%[59 µM]; Six1-Eya2 inh: -4; HP1b chromo inh: 35%; BAZ2B block: -23%; CtBP-E1A blk: 6

How did CC(=O)c1c(C)[nH]c(C(=O)OCc2ccccc2)c1C do in these assays?
JMJD2A Tudor: -17%; G9a inh: 17%[59 µM]; Six1-Eya2 inh: -10; HP1b chromo inh: 12%; BAZ2B block: inconclusive; CtBP-E1A blk: -8

Results for CC1(c2nnc(-c3cccc(Cl)c3)o2)CC(c2ccc(OC(F)(F)F)cc2)=NO1 (stereo not drawn) ?
JMJD2A Tudor: 20%; Six1-Eya2 inh: 24; HP1b chromo inh: 57%; BAZ2B block: -5%; CtBP-E1A blk: 12

What do the screens show for `Nc1c(C(=O)NCc2cccs2)nnn1CC(=O)Nc1cccc(F)c1`?
JMJD2A Tudor: -8%; G9a inh: 5%[59 µM]; HP1b chromo inh: 33%

What do the screens show for `COc1ccc2[nH]c(C(=O)NCCCn3ccnc3)cc2c1`?
JMJD2A Tudor: -13%; G9a inh: 50µM*; Six1-Eya2 inh: -23; HP1b chromo inh: 17%; BAZ2B block: -28%; CtBP-E1A blk: 0

How did CC(NC(=O)C1CCN(S(=O)(=O)c2cc([N+](=O)[O-])ccc2Cl)CC1)c1ccccc1 (stereo not drawn) do in these assays?
JMJD2A Tudor: -5%; G9a inh: -6%[59 µM]; Six1-Eya2 inh: -3; HP1b chromo inh: 14%; BAZ2B block: -21%; CtBP-E1A blk: -13

What do the screens show for `CCOC(=O)C1CCCCN1Cc1ccc(-c2ccccc2)cc1` (stereo not drawn)?
JMJD2A Tudor: 20µM*; G9a inh: inconclusive; Six1-Eya2 inh: 10; HP1b chromo inh: -9%; BAZ2B block: 9%; CtBP-E1A blk: 15

Results for Cc1cc(=O)c2c(o1)C(=O)c1occc1C2=O ?
JMJD2A Tudor: 45µM*; Six1-Eya2 inh: -29; HP1b chromo inh: -23%; CtBP-E1A blk: 0

How did CN(C(=S)Nc1ccc(Oc2ccccc2)cc1)c1ccc(O)cc1 do in these assays?
JMJD2A Tudor: 56µM*; G9a inh: 1.3µM*; Six1-Eya2 inh: -5; HP1b chromo inh: 18µM*; BAZ2B block: inconclusive; CtBP-E1A blk: -21

How did CCOC(=O)c1c(NC(=O)CCc2ccc(CC)o2)sc(C)c1C do in these assays?
JMJD2A Tudor: -7%; G9a inh: 28µM*; Six1-Eya2 inh: 12; HP1b chromo inh: 1%; BAZ2B block: 25%; CtBP-E1A blk: 9

How did Cc1ccc(C2CC(=O)NC(SCCC(C)C)=C2C#N)cc1 (stereo not drawn) do in these assays?
JMJD2A Tudor: -1%; G9a inh: 32µM*; Six1-Eya2 inh: -1; HP1b chromo inh: inconclusive; BAZ2B block: -3%; CtBP-E1A blk: 1

What do the screens show for `COc1ccc(CN2CCC(C(=O)c3ccc(Cl)cc3)CC2)cc1`?
JMJD2A Tudor: -16%; G9a inh: 20%; Six1-Eya2 inh: 8; HP1b chromo inh: 35%; BAZ2B block: -5%

Results for S=C(NCc1ccccn1)NN=Cc1ccccn1 ?
JMJD2A Tudor: 32µM*; Six1-Eya2 inh: -91*; HP1b chromo inh: -4%; CtBP-E1A blk: -4

How did O=C(N/N=C/c1ccc(O)cc1O)C(=O)N/N=C/c1ccc(O)cc1O do in these assays?
JMJD2A Tudor: 2.5µM*; G9a inh: 28%[59 µM]; Six1-Eya2 inh: -68*; HP1b chromo inh: -7%; BAZ2B block: 35µM*; CtBP-E1A blk: -92*

How did N#Cc1cccc(NC(=O)Nc2cccs2)c1 do in these assays?
JMJD2A Tudor: -32%; G9a inh: 79µM*; Six1-Eya2 inh: 0; HP1b chromo inh: -13%; BAZ2B block: -7%; CtBP-E1A blk: 2

How did COc1ccc(N(CC(=O)N2CCN(c3ccc(F)cc3)CC2)S(=O)(=O)c2c(C)nn(C)c2C)cc1 do in these assays?
JMJD2A Tudor: -30%; G9a inh: -29%[59 µM]; HP1b chromo inh: -1%

What do the screens show for `COc1ccc(CCNC(=O)C2CCN(c3ncnc4c3nc3n4CCCCC3)CC2)c(OC)c1`?
JMJD2A Tudor: 1%; G9a inh: 6%[59 µM]; HP1b chromo inh: 7%; BAZ2B block: 6%

Results for Cc1ccc2sc(N(CCCN(C)C)C(=O)c3ccc(S(=O)(=O)N(C)Cc4ccccc4)cc3)nc2c1C ?
JMJD2A Tudor: inconclusive; G9a inh: 10µM*; Six1-Eya2 inh: inconclusive; HP1b chromo inh: inconclusive; BAZ2B block: 3%; CtBP-E1A blk: inconclusive

How did Cc1ccc(C(C)C)c(OCC(=O)c2c(O)c3ccccc3oc2=O)c1 do in these assays?
JMJD2A Tudor: 45µM*; Six1-Eya2 inh: -2; HP1b chromo inh: -1%; CtBP-E1A blk: 3

Results for COc1ccc(-c2[nH]c(-c3ccc(C)cc3)nc2SCC(=O)NCc2ccco2)cc1OC ?
JMJD2A Tudor: -19%; G9a inh: 50µM*; Six1-Eya2 inh: 5; HP1b chromo inh: 46%; BAZ2B block: 6%; CtBP-E1A blk: -3

How did CCCCCn1c(SCCc2ccccc2)nc2c1c(=O)[nH]c(=O)n2C do in these assays?
JMJD2A Tudor: -14%; G9a inh: -5%; Six1-Eya2 inh: 5; HP1b chromo inh: 27%; BAZ2B block: 14%; CtBP-E1A blk: 9

How did COCCn1c(CCc2ccccc2)n[nH]c1=S do in these assays?
JMJD2A Tudor: inconclusive; G9a inh: -7%; Six1-Eya2 inh: -10; HP1b chromo inh: 14%; BAZ2B block: 0%; CtBP-E1A blk: -9

What do the screens show for `Cc1cc(OCCn2cnc3ccccc3c2=O)cc(C(C)C)c1`?
JMJD2A Tudor: 79µM*; G9a inh: -2%[59 µM]; Six1-Eya2 inh: 22; HP1b chromo inh: 14%; BAZ2B block: -6%; CtBP-E1A blk: -3
